{"source": "PubChem BioAssay AID1566", "about": "(Sanford-Burnham Center for Chemical Genomics, 2009)", "note": "Hit rate of the full screen: of about 290,000 compounds, about 1,800 (0.62%) were called active. Cut-off read from the data, not from the text of the source: active = inhibition above about 50%; inactive = the rest. What follows is part of a selection rich in actives, with near analogues and random picks from the rest. Peptide text beside a SMILES is read from it. * marks the point of attachment. OBn = c1ccc(CO*)cc1"}
{"test": "inhibition of NOD2-driven NF-kB reporter – cell-based, luminescence, uHTS, HEK293 (AID 1566)", "conditions": "HEK293 NOD2/NF-kB luciferase reporter, at 4 µM, active compounds read high"}
{"smiles": "COc1ccc(NC(C)=O)cc1NC(=O)c1ccc2ccccc2c1", "inhibition": "-14.6% (inactive)"}
{"smiles": "CNC(=O)CN(c1cc([N+](=O)[O-])ccc1OC)S(C)(=O)=O", "inhibition": "12.6% (inactive)"}
{"smiles": "Cc1csc(SCc2nnc(-c3ccc(Cl)cc3)o2)n1", "inhibition": "-134% (inactive)"}
{"smiles": "COc1ccc(N(CC(=O)N/N=C/c2ccc3c(c2)OCO3)S(=O)(=O)c2ccc(NC(C)=O)cc2)cc1", "inhibition": "-7.5% (inactive)"}
{"smiles": "O=C(NC1CCCCC1)C(c1ccc(F)cc1)N(Cc1cccs1)C(=O)CN1C(=O)c2ccccc2S1(=O)=O", "note": "(configuration not stated)", "inhibition": "13.4% (inactive)"}
{"smiles": "CCCN(CCC)c1ncnc2c1cnn2-c1ccc(OC)cc1", "inhibition": "-123% (inactive)"}
{"smiles": "COc1ccc(OCC(=O)Nc2cc(-c3nn(C)c(=O)c4ccccc34)ccc2OC)cc1", "inhibition": "46.6% (inactive)"}
{"smiles": "O=C(NCC1OCCc2ccccc21)c1ccc(NC(=O)c2cccc(Br)c2)cc1", "note": "(configuration not stated)", "inhibition": "2.8% (inactive)"}
{"smiles": "Cc1cc(-c2nnc(SCC(=O)c3ccc(Cl)cc3)o2)no1", "inhibition": "1.2% (inactive)"}
{"smiles": "O=C(CSc1nc(-c2ccco2)cc(C(F)(F)F)n1)N1CCSCC1", "inhibition": "13.4% (inactive)"}
{"smiles": "CCn1c(=O)c(=O)[nH]c2cc(C(=O)NC(C)c3ccc(S(N)(=O)=O)cc3)ccc21", "note": "(configuration not stated)", "inhibition": "-19.7% (inactive)"}
{"smiles": "O=C(NCc1ccccc1Cl)C1CCCN(c2ncnc3c2nc2n3CCCCC2)C1", "note": "(configuration not stated)", "inhibition": "18.9% (inactive)"}
{"smiles": "COCCCN=C1NN=C(c2cc(C)n(-c3ccccc3F)c2C)CS1", "inhibition": "-10.1% (inactive)"}
{"smiles": "CN(Cc1ccccc1)c1ncnc2ccc(Br)cc12", "inhibition": "20.7% (inactive)"}
{"smiles": "Oc1ccc(Br)cc1CNc1ccccn1", "inhibition": "-10.8% (inactive)"}
{"smiles": "CCOC(=O)CSc1nc(C)c2ccccc2n1", "inhibition": "3.1% (inactive)"}
{"smiles": "c1ccc2c(-c3c[nH]c4ccccc34)c3ccccc3nc2c1", "inhibition": "0% (inactive)"}
{"smiles": "Cc1ccc(S(=O)(=O)NC(=O)c2cc(C)n(-c3ccccc3)c2C)cc1", "inhibition": "13.4% (inactive)"}
{"smiles": "Cc1ccc(S(=O)(=O)Nc2ccc3nc(C)sc3c2)cc1", "inhibition": "29.3% (inactive)"}
{"smiles": "Cc1ccc(NC2CCCN(C(=O)CCn3nccc3C)C2)cc1C", "note": "(configuration not stated)", "inhibition": "-4% (inactive)"}
{"smiles": "Cc1cc2c(s1)c1cnn(Cc3ccccc3F)c(=O)c1n2C", "inhibition": "10.1% (inactive)"}
{"smiles": "CCN(CC)CCNC(=O)c1ccc(NC(=O)Nc2cccc3ccccc23)cc1", "inhibition": "-10.7% (inactive)"}
{"smiles": "CCOC(=O)c1c(-c2ccc(C)cc2)csc1NC(=O)CCSc1nnc2ccccn12", "inhibition": "53.9% (active)"}
{"smiles": "O=C(Nc1ccc2c(c1)OC1(CCCC1)O2)C1CC1", "inhibition": "-19.4% (inactive)"}
{"smiles": "Cc1cc(C2=NNC(=NC3CCCCC3)SC2)c(C)n1-c1c(C)n(C)n(-c2ccccc2)c1=O", "inhibition": "2% (inactive)"}
{"smiles": "CC(=O)NCC(=O)N[C@@H](CC(=O)OCc1ccccc1)C(=O)OCc1ccccc1", "note": "(Ac-Gly-Asp(OBn)-OBn)", "inhibition": "15.4% (inactive)"}
{"smiles": "CCc1ccc(N(C(=O)Cn2nnc(-c3ccccc3)n2)C(C(=O)NC2CCCCC2)c2ccccn2)cc1", "note": "(configuration not stated)", "inhibition": "5.5% (inactive)"}
{"smiles": "COc1ccc(CNC2CCSc3ccccc32)cc1OC", "note": "(configuration not stated)", "inhibition": "23.3% (inactive)"}
{"smiles": "O=C(NCCNc1ccnc2cc(Cl)ccc12)c1ccccc1F", "inhibition": "54.8% (active)"}
{"smiles": "Fc1ccc2[nH]c3c(N4CCN(Cc5ccc6c(c5)OCO6)CC4)ncnc3c2c1", "inhibition": "55.3% (active)"}
{"smiles": "O=C(CN1CCOCC1)N1CCc2ccccc2C(c2ccccc2)C1", "note": "(configuration not stated)", "inhibition": "17% (inactive)"}
{"smiles": "O=C(CCc1n[nH]c(=O)[nH]c1=O)N/N=C/c1ccco1", "inhibition": "11.3% (inactive)"}
{"smiles": "Cc1nn(-c2nc3ccccc3[nH]2)c(=O)c2ccccc12", "inhibition": "87.2% (active)"}
{"smiles": "CCC(=O)N1CCN(c2ccc(NC(=S)NC(=O)COc3ccccc3)cc2)CC1", "inhibition": "8.2% (inactive)"}
{"smiles": "COc1ccc(Cc2nc3ccc(C(=O)NCCn4cccn4)cc3o2)cc1", "inhibition": "-0.5% (inactive)"}
{"smiles": "Cc1ccc(NC(=O)CSc2ncnc3ccccc23)cc1S(=O)(=O)N1CCCCCC1", "inhibition": "40.3% (inactive)"}
{"smiles": "CC1(C)Cc2ccccc2C2=C(C(=O)N3CCCCCC3)C(=O)C(=O)N21", "inhibition": "16.7% (inactive)"}
{"smiles": "CC(C)c1ccc(C(C)NCCS(=O)(=O)c2ccc(Br)cc2)cc1", "note": "(configuration not stated)", "inhibition": "-12.3% (inactive)"}
{"smiles": "COc1ccc(Cl)c(OC)c1C(=O)NC(=O)Nc1nc(C)nc(C)n1", "inhibition": "3.1% (inactive)"}
{"smiles": "COc1ccc(-n2c(C)cc(C(=O)COC(=O)c3cc(NC(=O)c4cccs4)c(OC)c(OC)c3)c2C)cc1", "inhibition": "12.4% (inactive)"}
{"smiles": "N#CCSc1nc(Nc2ccc3c(c2)OCO3)c2ccccc2n1", "inhibition": "22% (inactive)"}
{"smiles": "Nc1nonc1C(=O)N/N=C/c1ccc(Br)o1", "inhibition": "4.7% (inactive)"}
{"smiles": "O=C(NCCc1ccccc1)C1CCCN(c2ncnc3c2nc2n3CCCCC2)C1", "note": "(configuration not stated)", "inhibition": "18.5% (inactive)"}
{"smiles": "O=C1c2[nH]nc(-c3ccccc3O)c2C(c2cccc(O)c2)N1Cc1ccco1", "note": "(configuration not stated)", "inhibition": "24.7% (inactive)"}
{"smiles": "COc1ccc([N+](=O)[O-])c(S(=O)(=O)c2ccccc2)n1", "inhibition": "29% (inactive)"}
{"smiles": "COc1ccc(NC(=O)CSc2ccc(-c3sc(C)nc3C)nn2)cc1OC", "inhibition": "5.8% (inactive)"}
{"smiles": "COc1ccc(S(=O)(=O)N(CC(=O)N2CCN(C)CC2)c2ccc(C)cc2)cc1Br", "inhibition": "-9.5% (inactive)"}
{"smiles": "CC(=O)Nc1ccc(S(=O)(=O)Nc2ccc3ccccc3n2)cc1", "inhibition": "10.8% (inactive)"}
{"smiles": "Cc1ccc(C(=O)CSc2ncnc3sc4c(c23)CCCC4)cc1", "inhibition": "30.2% (inactive)"}
{"smiles": "COc1ccc(CN2CCN(Cc3ccc4cc(F)ccc4n3)CC2CCO)c(C)c1C", "note": "(configuration not stated)", "inhibition": "-1.2% (inactive)"}
{"smiles": "Cc1ccc(S(=O)(=O)N2CCCCC2)cc1NC(=O)CSc1ncnc2ccccc12", "inhibition": "-36.1% (inactive)"}
{"smiles": "O=C(O)c1ccc(-n2cc(-c3cc4ccccc4oc3=O)[nH]c2=S)cc1", "inhibition": "27.5% (inactive)"}
{"smiles": "COc1cccc(N(CC(=O)NC2CCCC2)C(=O)CCC(=O)Nc2cc(C)on2)c1", "inhibition": "2.5% (inactive)"}
{"smiles": "O=C(/C=C/c1cn(-c2ccccc2)nc1-c1cccnc1)N1CCCC1", "inhibition": "50.2% (active)"}
{"smiles": "CCCCn1c(N)c(N(CC(C)C)C(=O)c2cccc(S(=O)(=O)N3CCCCCC3)c2)c(=O)[nH]c1=O", "inhibition": "0.1% (inactive)"}
{"smiles": "COc1cccc(/C=N/Nc2ccc(S(=O)(=O)O)cc2)c1O", "inhibition": "15.4% (inactive)"}
{"smiles": "O=C(c1ccc(Cl)cc1)N1CCCCC(Sc2nnc(-c3ccc4c(c3)OCO4)o2)C1=O", "note": "(configuration not stated)", "inhibition": "29.1% (inactive)"}
{"smiles": "CC[n+]1c(C)sc2cc(C)ccc21", "inhibition": "5.7% (inactive)"}
{"smiles": "COc1ccc(/C=N/NC(=O)c2ccoc2C)cc1COc1ccc(Cl)cc1", "inhibition": "-42% (inactive)"}
{"smiles": "O=C(Oc1ccc(Cl)c2cccnc12)c1cccc([N+](=O)[O-])c1", "inhibition": "13.8% (inactive)"}
{"smiles": "COc1cc(CC(=O)NCC2CCCCC2)cc(OC)c1OC", "inhibition": "-1.9% (inactive)"}
{"smiles": "O=C(Nc1c(F)cc(F)cc1Br)c1cccnc1", "inhibition": "-9.2% (inactive)"}
